Assay [1] in a line: rapamycin-like changes in RPL19A-GFP expression – cell-based, S. cerevisiae, multiplex flow cytometry, primary screen (AID 1862; in the data active means percent of DMSO control GFP below about 86%;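 further: lower values mimic rapamycin by blocking the RPL19A rise seen in DMSO cells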). The note with it: S. cerevisiae RPL19A-GFP strain, flow cytometry fluorescence, 3 h; at 10 µM; stronger effect = lower value. On the technique in general: In flow cytometry, cells or beads pass a laser one at a time.
Assay [2] can be described thus: TOR pathway GLN3 branch reporter MEP2-GFP changes – S. cerevisiae, multiplex flow cytometry, primary screen (AID 1867;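 active means GFP response, as percent of the DMSO control, above the screen-wide mean plus 3 SD, about 139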;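 further: median GFP channel fluorescence of barcode-gated MEP2-GFP cells measured by flow cytometry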). Particulars: S. cerevisiae MEP2-GFP strain, 3 h, at 10 µM, stronger effect = higher value, 100% means same as DMSO wells.
Assay [3] is described as follows: TOR pathway RTG branch CIT2 reporter changes – S. cerevisiae, GFP fusion, multiplex flow cytometry, primary screen (AID 1870;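 active means percent response above a set limit, the screen-wide mean plus 3 SD, cut at about 130% in these data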;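 further: barcoded CIT2-GFP strain pooled with four other GFP strains with rapamycin as positive control; median GFP fluorescence per well over plate mean of DMSO wells so 100% = DMSO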). The note with it: S. cerevisiae CIT2-GFP expression, 3 h, at 10 µM, stronger effect = higher value.
Assay [4] in a line: TOR pathway LAP4-GFP level changes – S. cerevisiae, multiplex flow cytometry, primary screen (AID 1873). Particulars: S. cerevisiae LAP4-GFP expression, 3 h, at 10 µM, stronger effect = higher value.
Assay [5] can be described thus: yeast AGP1-GFP level changes, GLN3 branch – cell-based, multiplex flow cytometry, S. cerevisiae, primary screen (AID 1887;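 active means GFP signal above the screen-wide mean plus 3 SD, that is over about 124.5% of the solvent control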;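 further: AGP1-GFP fusion strain of S. cerevisiae within a five-strain barcoded multiplex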). The note with it: 3 h, at 10 µM, stronger effect = higher value.
The nature of assay [6]: reduced mouse 2C T cell binding to pMHC/ICAM-1 vesicles – MLPCN validation set, flow cytometry, LFA-1/ICAM-1 modulator project, pilot screen (AID 2523;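 active means response below a set limit, under 55% cells CD8-positive and vesicle-bound, and CD8 cells' 90th-percentile brightness under 279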;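 on vesicle binding response: mean PE anti-B7-1 fluorescence of CD8+ cells relative to row control; 100% = QL9-loaded vesicles with DMSO vehicle in the same plate row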). The note with it: 2C mouse CD8+ T cells, at 7 µM, stronger effect = lower value; double positive events: measured here: CD8+/vesicle+ event percentage.
Assay [7] deals with Integrin beta-1 (Homo sapiens) + Integrin alpha-4 (Homo sapiens) (UniProt P13612+P05556). The assay can be described thus: alpha4beta1 integrin LIBS antibody binding reduction – U937 cells, HUTS-21 mAb, flow cytometry, validation set, VLA-4 allosteric modulator project, pilot screen (AID 2674;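 active means inhibition above 50%, about 3 SD of the validation set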;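 further: antibody binding induced by the VLA-4 ligand LDV present at three times its Kd; 0% = LDV ligand with antibody and no compound and 100% = antibody without LDV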). The note with it: HUTS-21 LIBS mAb binding, at 6.7 µM, stronger effect = higher value, binding induced by LDV ligand.

A short description of assay [8]: calorie-restriction mimetic ROS inhibitors, yeast – validation compound set, pilot screen (AID 2706;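 active means superoxide response below 65% of plate, a cut near 3 SD across the whole screen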;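 further: yeast exposed to compound for one week at 30 degrees C before staining; 100% = mean of all compound wells on the same plate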). Particulars: S. cerevisiae aging, superoxide DHE fluorescence; at 10 µM, stronger effect = lower value.
Assay [9] concerns the target Beta-adrenergic receptor kinase 1 (Homo sapiens) (UniProt P25098). Kind of assay: GRK2 binders displacing RNA aptamer, biochemical, validation, human GRK2, bead flow cytometry (AID 488806;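 active means aptamer binding inhibition above 30%, about 3 SD of noise from non-fluorescent compounds; inactive means inhibition at or below 30%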). Particulars: bead-bound GRK2, FAM-aptamer displacement, at 10 µM, stronger effect = higher value.
In assay [10] the target is AP-2 complex subunit beta (Homo sapiens) (UniProt P63010). The assay can be described thus: beta-arrestin/AP2 interaction blockers – biochemical, validation set, GST-AP2 beads, flow cytometry, pilot screen (AID 504541;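 active means inhibition above 54%, about 3 SD of non-fluorescent compounds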;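 further: AP2 carries R879A mutation and is captured from E. coli lysate; bead-bound FITC arrestin peptide fluorescence measuring arrestin peptide binding to AP2; 0% = DMSO wells and 100% = excess unlabeled arrestin peptide control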). The note with it: FITC arrestin peptide, at 10 µM, stronger effect = higher value, AP2 beta2 appendage fragment, R879A mutant.
Assay [11] in a line: cytosolic pH regulators acting via V-ATPase – S. cerevisiae, pHLuorin, HTS validation (AID 504600; in the data active means response above about 15%;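 further: plate controls were DMSO for no effect and reference compound for full effect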). The note with it: V-ATPase proton transport, at 10 µM, stronger effect = higher value.
The subject of assay [12] is anti-desmoglein-3 scFv antibody binding to human DSG3. Kind of assay: blockers of pathogenic pemphigus antibody–desmoglein-3 binding – biochemical, validation compound set, bead-based, flow cytometry, pilot screen (AID 588368;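 active means binding below the plate cutoff, the plate median minus 3 SD, with a reading above zero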;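 further: signal is the median channel fluorescence of bead-bound GFP antibody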). The note with it: Protein G beads, DSG3-Fc, scFv-GFP binding, at 10 µM, stronger effect = lower value.
A short description of assay [13]: Nile Red efflux blockade in pump-expressing yeast – validation compound set, multiplex, phenotypic, pilot screen (AID 588506;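 active means efflux inhibition above 0.42, the validation set average plus 4 SD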;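 further: Nile Red retained in cells so higher fluorescence means more efflux inhibition; 0 = negative control wells and 1 = enniatin B 25 µM full block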). Particulars: S. cerevisiae pump-expressing triplex, Nile Red efflux flow cytometry; at 10 µM; stronger effect = higher value; the pumps come from Candida albicans.
Assay [14] deals with ATP-binding cassette sub-family B member 6 (Homo sapiens) (UniProt Q9NP58). The assay can be described thus: blockers of ABCB6-driven porphyrin uptake – K562-ABCB6 cells, flow cytometry, validation set, pilot screen (AID 588550;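 active means inhibition above the screen-wide mean plus 3 SD, about 51%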;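 further: 0% = DMSO wells and 100% = benzethonium chloride 70 µM positive control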). Particulars: K562-ABCB6 porphyrin accumulation, 1 h, at 10 µM, stronger effect = higher value.
Assay [15] in a line: AML differentiation inducers, ER-HoxA9 marrow cells – cell-based, GFP/MAC1 double positive, flow cytometry, validation set, primary screen (AID 588685;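 active means differentiation response of at least 50%, scaled between solvent and reference control, from cells with both markers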;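 further: compound exposure lasts four days before antibody staining and flow analysis; 0% = DMSO wells and 100% = 5 µM fulvestrant positive control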). The note with it: stronger effect = higher value, normalized: vehicle 0, fulvestrant 100.

Records with an inconclusive call do not appear. Activity calls are given as the source filed them.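 How the source made its calls, unless noted: active means GFP signal, as percent of the solvent control, above the screen mean plus 3 SD, about 149; inconclusive means no reading because the compound's own fluorescence upset strain identification; inactive means the rest.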

One may read the inhibition as the drop in the measured response relative to a control, in per cent.

Sequence of Integrin beta-1 (Homo sapiens) + Integrin alpha-4 (Homo sapiens) (P05556 whole entry, looked up): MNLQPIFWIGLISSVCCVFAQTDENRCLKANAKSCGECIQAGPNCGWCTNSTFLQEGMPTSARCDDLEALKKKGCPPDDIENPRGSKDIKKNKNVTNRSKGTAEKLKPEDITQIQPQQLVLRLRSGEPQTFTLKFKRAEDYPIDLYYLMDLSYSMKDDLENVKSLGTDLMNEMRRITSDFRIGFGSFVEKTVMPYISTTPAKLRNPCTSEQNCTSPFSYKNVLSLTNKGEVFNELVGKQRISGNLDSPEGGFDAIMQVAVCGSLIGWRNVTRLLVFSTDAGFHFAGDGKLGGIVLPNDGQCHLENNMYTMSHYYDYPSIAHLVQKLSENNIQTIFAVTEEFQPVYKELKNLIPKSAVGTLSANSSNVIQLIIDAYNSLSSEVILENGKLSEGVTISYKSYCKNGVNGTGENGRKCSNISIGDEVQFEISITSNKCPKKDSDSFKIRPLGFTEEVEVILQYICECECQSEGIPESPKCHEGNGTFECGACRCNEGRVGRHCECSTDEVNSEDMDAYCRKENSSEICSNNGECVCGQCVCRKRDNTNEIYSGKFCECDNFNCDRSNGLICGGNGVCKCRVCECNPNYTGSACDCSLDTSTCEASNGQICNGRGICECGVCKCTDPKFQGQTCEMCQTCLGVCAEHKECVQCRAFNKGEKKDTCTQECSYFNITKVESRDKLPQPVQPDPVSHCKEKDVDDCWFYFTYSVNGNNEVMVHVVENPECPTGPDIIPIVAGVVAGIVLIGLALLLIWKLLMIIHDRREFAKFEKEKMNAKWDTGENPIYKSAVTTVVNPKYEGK
Sequence of Integrin beta-1 (Homo sapiens) + Integrin alpha-4 (Homo sapiens) (P13612 whole entry, looked up): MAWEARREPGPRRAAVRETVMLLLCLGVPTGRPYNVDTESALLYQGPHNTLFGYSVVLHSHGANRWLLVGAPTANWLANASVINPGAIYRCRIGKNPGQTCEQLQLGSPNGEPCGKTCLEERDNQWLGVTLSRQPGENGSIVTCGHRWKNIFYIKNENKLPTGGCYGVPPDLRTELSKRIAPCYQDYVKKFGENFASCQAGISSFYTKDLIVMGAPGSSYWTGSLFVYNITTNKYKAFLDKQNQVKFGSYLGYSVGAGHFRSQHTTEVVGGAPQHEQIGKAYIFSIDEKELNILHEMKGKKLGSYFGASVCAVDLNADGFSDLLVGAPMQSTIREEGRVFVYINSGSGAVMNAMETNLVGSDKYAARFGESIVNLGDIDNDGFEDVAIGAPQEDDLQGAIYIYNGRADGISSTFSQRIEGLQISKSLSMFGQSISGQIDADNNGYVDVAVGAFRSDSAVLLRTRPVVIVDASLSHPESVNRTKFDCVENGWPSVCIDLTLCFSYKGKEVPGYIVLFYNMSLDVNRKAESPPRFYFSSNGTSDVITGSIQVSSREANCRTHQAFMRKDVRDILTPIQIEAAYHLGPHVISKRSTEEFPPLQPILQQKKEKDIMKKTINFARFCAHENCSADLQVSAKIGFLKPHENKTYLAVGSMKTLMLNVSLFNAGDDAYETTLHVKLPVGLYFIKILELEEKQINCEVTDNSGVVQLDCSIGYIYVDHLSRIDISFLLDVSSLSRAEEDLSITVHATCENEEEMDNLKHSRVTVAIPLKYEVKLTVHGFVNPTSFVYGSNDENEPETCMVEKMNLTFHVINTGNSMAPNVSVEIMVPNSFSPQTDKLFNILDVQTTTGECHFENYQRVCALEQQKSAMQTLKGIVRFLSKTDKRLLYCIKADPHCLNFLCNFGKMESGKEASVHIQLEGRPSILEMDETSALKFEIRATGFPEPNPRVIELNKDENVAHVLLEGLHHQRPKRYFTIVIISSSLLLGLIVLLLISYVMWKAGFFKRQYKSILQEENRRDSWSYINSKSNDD
Sequence of ATP-binding cassette sub-family B member 6 (Homo sapiens) (Q9NP58 whole entry, looked up): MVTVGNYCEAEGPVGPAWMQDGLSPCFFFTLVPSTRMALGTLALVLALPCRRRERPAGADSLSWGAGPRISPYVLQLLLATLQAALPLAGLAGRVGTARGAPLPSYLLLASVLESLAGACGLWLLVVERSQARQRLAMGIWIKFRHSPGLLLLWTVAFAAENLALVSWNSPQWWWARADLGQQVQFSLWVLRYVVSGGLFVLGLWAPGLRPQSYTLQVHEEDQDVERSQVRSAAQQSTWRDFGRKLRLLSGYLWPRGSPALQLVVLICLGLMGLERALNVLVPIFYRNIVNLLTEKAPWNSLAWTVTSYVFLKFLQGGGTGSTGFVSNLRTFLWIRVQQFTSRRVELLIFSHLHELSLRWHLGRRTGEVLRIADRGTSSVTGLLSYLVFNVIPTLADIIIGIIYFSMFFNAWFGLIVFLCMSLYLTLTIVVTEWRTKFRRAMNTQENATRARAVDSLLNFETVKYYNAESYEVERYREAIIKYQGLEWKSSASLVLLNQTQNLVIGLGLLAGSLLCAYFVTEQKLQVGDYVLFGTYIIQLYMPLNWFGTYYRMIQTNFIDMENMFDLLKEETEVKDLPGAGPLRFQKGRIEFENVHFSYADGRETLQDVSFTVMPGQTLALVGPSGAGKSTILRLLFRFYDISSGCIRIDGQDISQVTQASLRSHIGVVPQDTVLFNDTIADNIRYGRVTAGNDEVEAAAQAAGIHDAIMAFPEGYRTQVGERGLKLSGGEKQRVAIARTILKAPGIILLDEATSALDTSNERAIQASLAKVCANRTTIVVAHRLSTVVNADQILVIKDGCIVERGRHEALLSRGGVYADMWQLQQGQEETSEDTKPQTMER
Sequence of Beta-adrenergic receptor kinase 1 (Homo sapiens) (P25098 whole entry, looked up): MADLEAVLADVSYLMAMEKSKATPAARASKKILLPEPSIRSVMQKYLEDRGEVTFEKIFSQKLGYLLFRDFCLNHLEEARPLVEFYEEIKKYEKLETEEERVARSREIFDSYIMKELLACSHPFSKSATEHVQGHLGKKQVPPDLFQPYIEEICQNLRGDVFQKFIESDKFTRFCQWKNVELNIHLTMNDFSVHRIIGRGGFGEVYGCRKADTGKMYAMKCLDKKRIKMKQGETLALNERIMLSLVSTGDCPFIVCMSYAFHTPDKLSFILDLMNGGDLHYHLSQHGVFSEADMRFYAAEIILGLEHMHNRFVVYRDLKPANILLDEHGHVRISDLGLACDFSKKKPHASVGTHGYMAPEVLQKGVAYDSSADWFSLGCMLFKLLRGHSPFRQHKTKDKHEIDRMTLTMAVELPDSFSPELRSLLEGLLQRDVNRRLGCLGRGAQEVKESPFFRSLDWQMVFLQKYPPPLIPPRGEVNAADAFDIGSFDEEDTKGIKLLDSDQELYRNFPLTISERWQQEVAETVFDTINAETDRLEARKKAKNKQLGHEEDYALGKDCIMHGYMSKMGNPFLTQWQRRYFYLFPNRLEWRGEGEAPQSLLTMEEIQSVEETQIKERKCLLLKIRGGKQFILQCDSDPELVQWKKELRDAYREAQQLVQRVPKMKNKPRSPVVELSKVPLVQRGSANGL
Sequence of AP-2 complex subunit beta (Homo sapiens) (P63010 whole entry, looked up, the tested form may be a part, one chain of several): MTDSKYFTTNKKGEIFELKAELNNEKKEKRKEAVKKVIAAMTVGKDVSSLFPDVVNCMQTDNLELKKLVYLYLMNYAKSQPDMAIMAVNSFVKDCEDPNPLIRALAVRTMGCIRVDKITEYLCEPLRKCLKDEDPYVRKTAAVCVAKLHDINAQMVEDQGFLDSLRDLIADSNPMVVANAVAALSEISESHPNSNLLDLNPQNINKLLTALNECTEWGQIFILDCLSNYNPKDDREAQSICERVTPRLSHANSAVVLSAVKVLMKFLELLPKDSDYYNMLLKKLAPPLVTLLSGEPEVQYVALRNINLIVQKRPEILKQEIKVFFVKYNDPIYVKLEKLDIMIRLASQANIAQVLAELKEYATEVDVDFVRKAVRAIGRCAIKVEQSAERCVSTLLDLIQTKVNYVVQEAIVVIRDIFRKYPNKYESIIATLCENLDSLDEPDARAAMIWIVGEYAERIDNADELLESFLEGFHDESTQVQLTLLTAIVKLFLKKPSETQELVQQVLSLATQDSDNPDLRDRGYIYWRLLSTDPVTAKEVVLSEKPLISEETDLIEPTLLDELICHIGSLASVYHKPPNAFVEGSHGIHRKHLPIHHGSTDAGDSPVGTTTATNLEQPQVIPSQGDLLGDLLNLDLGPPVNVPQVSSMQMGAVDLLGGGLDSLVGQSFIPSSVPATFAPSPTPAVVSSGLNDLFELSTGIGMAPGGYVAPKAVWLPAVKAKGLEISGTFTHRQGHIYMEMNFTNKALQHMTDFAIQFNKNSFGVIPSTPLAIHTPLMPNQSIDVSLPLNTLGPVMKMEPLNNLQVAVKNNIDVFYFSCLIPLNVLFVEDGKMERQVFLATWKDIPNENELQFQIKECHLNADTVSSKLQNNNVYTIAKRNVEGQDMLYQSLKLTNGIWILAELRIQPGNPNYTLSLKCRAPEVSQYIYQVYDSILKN

Consider `CN(C)CCC(c1ccc(Br)cc1)c1ccccn1` (stereo not given), for which the percent of DMSO control GFP in assay [1] is 103% (inactive). Moreover, the GFP response vs DMSO in assay [2] is 101% (inactive); in assay [4], 97.4% (inactive). Besides, the percent response of DMSO control in assay [3] is 94.9% (inactive). In addition, the GFP response, % of DMSO in assay [5] is 100% (inactive). In [6], the double positive events was determined as 56.9%. The vesicle binding response in assay [6] was 182% (inactive). The figures for the inhibition in [7], in [10] and in assay [14] were 36.1% (inactive), -4.8% (inactive) and 12% (inactive), respectively. In [8], the superoxide response (% of plate) was 106% (inactive). Further, in assay [9], the aptamer binding inhibition is 2% (inactive). Also, the response in [11] is 2.41% (inactive). Also, the binding (% of control) in assay [12] is 103% (inactive). Besides, in assay [13], the efflux inhibition (fraction of control) is 0.18 (inactive). In addition, the differentiation response in assay [15] was -1.82% (inactive).

Turning to `CC(=O)Oc1ccc2occ(/C=N/c3cc(=O)[nH]c(=S)[nH]3)c(=O)c2c1`, in assay [1], the percent of DMSO control GFP is 98% (inactive). Also, the GFP response vs DMSO in assay [2] was 102% (inactive); in assay [4], 91.3% (inactive). In [3], the percent response of DMSO control was 96.9% (inactive). The GFP response, % of DMSO in assay [5] is 98.5% (inactive). This compound showed a double positive events in assay [6] of 66.1%. Moreover, the vesicle binding response in [6] is 181% (inactive). In addition, the inhibition in assay [7] was 7.22% (inactive); in assay [10], 25.5% (inactive); in [14] it was 10% (inactive). Further, the superoxide response (% of plate) in assay [8] was 90.5% (inactive). Moreover, in assay [9], the aptamer binding inhibition was 1% (inactive). Further, in assay [11], the response is -8.27% (inactive). The binding (% of control) in assay [12] is 103% (inactive). Moreover, in assay [13], the efflux inhibition (fraction of control) is 0.33 (inactive). For the same compound, in [15], the differentiation response was 40.2% (inactive).

Turning to `Cc1ncc([N+](=O)[O-])n1CC(C)O` (stereo not given), the percent of DMSO control GFP in [1] is 101% (inactive). Moreover, the results for the GFP response vs DMSO in assay [2] and in [4] were 103% (inactive) and 99.4% (inactive), respectively. Moreover, the percent response of DMSO control in assay [3] is 103% (inactive). Moreover, the GFP response, % of DMSO in assay [5] was 97.3% (inactive). Moreover, the double positive events in [6] was found to be 52.2%. Moreover, in [6], the vesicle binding response was 149% (inactive). The inhibition is 8.15% (inactive) in assay [7], -6.78% (inactive) in assay [10] and 8% (inactive) in assay [14]. Besides, the superoxide response (% of plate) in assay [8] is 100% (inactive). The aptamer binding inhibition in assay [9] was 9% (inactive). Moreover, in assay [11], the response is -2.48% (inactive). In assay [12], the binding (% of control) was 100% (inactive). For the same compound, the efflux inhibition (fraction of control) in assay [13] is 0.14 (inactive). Moreover, the differentiation response in assay [15] was -9.89% (inactive).

Regarding `COC(=O)c1ccc(COc2ccc3c(C)c(C)c(=O)oc3c2C)o1`, the percent of DMSO control GFP in assay [1] is 101% (inactive). The values for the GFP response vs DMSO in [2] and in assay [4] were 97.9% (inactive) and 92.3% (inactive), respectively. For the same compound, the percent response of DMSO control in assay [3] is 96.9% (inactive). The GFP response, % of DMSO in assay [5] is 91.6% (inactive). Moreover, the double positive events in [6] came to 57.7%. In addition, in assay [6], the vesicle binding response is 157% (inactive). The inhibition in assay [7] is 14.7% (inactive); in [10], 4.76% (inactive); in assay [14], 11% (inactive). In addition, the superoxide response (% of plate) in [8] is 96.2% (inactive). Also, in [9], the aptamer binding inhibition is 3% (inactive). In [11], the response was -2.54% (inactive). Further, the binding (% of control) in [12] was 102% (inactive). For the same compound, the efflux inhibition (fraction of control) in assay [13] was 0.06 (inactive). The differentiation response in [15] was 9.49% (inactive).

Regarding `Clc1ccc(OCCCN2CCCCC2)c(Br)c1`, the percent of DMSO control GFP in assay [1] was 105% (inactive). Besides, the GFP response vs DMSO is 95.9% (inactive) in assay [2] and 88.3% (inactive) in assay [4]. For the same compound, the percent response of DMSO control in [3] is 112% (inactive). Besides, the GFP response, % of DMSO in assay [5] is 98.7% (inactive). This compound also had a double positive events in assay [6] of 57.1%. Moreover, the vesicle binding response in assay [6] was 202% (inactive). The inhibition was 4.42% (inactive) in [7], -6.22% (inactive) in assay [10] and 7% (inactive) in assay [14]. Further, the superoxide response (% of plate) in [8] was 88.5% (inactive). In addition, the aptamer binding inhibition in [9] was -2% (inactive). In assay [11], the response was 0.07% (inactive). Moreover, the binding (% of control) in [12] was 103% (inactive). For the same compound, in assay [13], the efflux inhibition (fraction of control) was -0.35 (inactive). The differentiation response in [15] was 0% (inactive).
